This note sets out measurements from PubChem BioAssay (NCATS).

Results filed as inconclusive are left out. A call without a number means that no potency is given here. Active and inactive are the calls of the source. Calls come from the whole dose curve; as a rule, active = well fitted cell-killing curve with a large enough effect; inconclusive = small, poorly fitted or top-dose-only effect; inactive = flat fitted curve, though single readings scatter.
Potency is the fitted concentration of half-maximal effect.

This test in a line: qHTS of pediatric cancer cell lines to identify multiple opportunities for drug repurposing: Primary screen for BT-37 cells (AID 1347094). The note with it: BT-37 viability, CellTiter-Glo luminescence, 48 h; series mostly up to 57.3 µM. From the text: Drug repurposing or repositioning has been offered as a strategy for drug development in oncology programs. This approach has special potential for childhood cancers and other rare or orphan diseases, where the expected return on new drug development has been a disincentive to pharmaceuticals. […] In this project we exploit the poly-pharmacology of drugs to discover new indications via phenotypic screening of a panel of 19 well-characterized cell lines derived from solid tumors seen in children and adolescents. The goal is to identify approved drugs with previously unrecognized anticancer properties that has the potential to reveal new mechanisms and biological processes involved in carcinogenesis or drug resistance. We employed a titration-based paradigm (quantitative high-throughput screening or qHTS), where all compounds were tested at multiple concentrations for their effect on cell viability. Concentration-response curves (CRCs) were derived directly from the primary screen, and both potency and efficacy values were used to identify compounds with robust bioactivity profiles. We screened the NIH Chemical Genomics Center (NCGC) Pharmaceutical Collection (NPC) and Mechanism Interrogation Plate (MIPE) small molecule collections of approved and investigational compounds against these cell lines; and measured metabolically active cells after 48 hours of compound treatment as a proxy for cell viability. […] Assay Submitter: Nathalia J. Martinez, National Center for Advancing Translational Sciences, National Institutes of Health, Rockville, MD, USA; email: natalia.martinez@nih.gov Shen, M et al. Quantitative high-throughput phenotypic screening of pediatric cancer cell lines identifies multiple opportunities for drug repurposing. Oncotarget 2017 Dec 19;9(4):4758-4772. PMID 29435139.
The cells were obtained from University of North Carolina (UNC), Pediatric Preclinical Testing Program (PPT), and Coriell Institute (CI). qHTS cell viability assay: Cells were assayed in growth media at a density of 500-1,000 cells/well. Five microliters of cells were dispensed into 1,536-well, white, solid-bottom, TC-treated plates (Greiner Bio One) using a multidrop dispenser and incubated at 37 degrees C, 5% CO2, under a humidified atmosphere for 5 hours. Twenty-three nanoliters of compounds and controls (neutral control DMSO or positive control bortezomib at final concentration of 2.3 µM) were subsequently transferred by Kalypsys pintool. For primary screens, the MIPE collection was tested at 11-point dilutions (final concentrations range from 0.78 nM to 46 µM) and the NPC collection at 8-point dilutions (final concentrations range from 0.59 nM to 46 µM). Compounds tested in follow-up screens were assayed at 11-point dilutions. Cells were incubated for 48 hours, followed by addition of 3 µL of CellTiter-Glo (Promega). After a 15 min incubation at room temperature, samples were analyzed for luminescence intensity using a ViewLux High-throughput CCD imager equipped with clear filters.
In general terms: Quantitative high-throughput screening tests each substance at several concentrations.
For the compound `C[C@]12CCC(=O)C=C1CC[C@H]1[C@@H]3CC[C@](O)(C(=O)CO)[C@@]3(C)C[C@H](O)[C@@]12F`, the Potency entry is “inactive”. On to `C[C@H](O)C(=O)Nc1c(I)c(C(=O)NC(CO)CO)c(I)c(C(=O)NC(CO)CO)c1I`, for which the Potency result is “inactive”. Regarding `NCCC(O)(P(=O)(O)O)P(=O)(O)O`, the Potency result was “inactive”. Turning to `Cc1cc(O)c(C(C)C)cc1Cl`, the Potency entry was “inactive”. Take `Nc1ccc(/C=C/c2ccc(N)cc2S(=O)(=O)O)c(S(=O)(=O)O)c1`: the activity change, negative = cytotoxic is 22.8% [at 0.745 µM] (inactive). As to `CC(C)(C(=O)c1cccnc1)c1cccnc1`, the Potency entry is “inactive”. Consider `CCCCCC=CCC=CCCCCCCCC(=O)OCC`, for which the Potency result was “inactive”. Regarding `CCOC(=O)COc1ccc2c(C)c(CCN(CC)CC)c(=O)oc2c1Cl`, the Potency result is “inactive”. For the compound `Cc1c(C)n(Cc2ccccc2)c2ccc(C(=O)OCCN(C)C)cc12`, the Potency entry is “inactive”. In the case of `CCCCC(=O)O[C@]1(C(=O)CO)CC[C@H]2[C@@H]3CCC4=CC(=O)CC[C@]4(C)[C@H]3[C@@H](O)C[C@@]21C`, the Potency result was “inactive”.

For the compound `C=CCc1ccc(O)c(OC)c1`, the Potency entry is “inactive”. Regarding `OC(CCN1CCCCC1)(c1ccccc1)c1ccccc1`, the Potency entry was “inactive”. Regarding `C[C@]12C=CC(=O)C=C1[C@@H](F)C[C@@H]1[C@@H]2[C@@H](O)C[C@@]2(C)[C@H]1CC[C@]2(O)C(=O)CO`, the Potency entry is “inactive”. Still for that read-out and setting: for `CCCSS/C(CCO)=C(\C)N(C=O)Cc1cnc(C)nc1N` the value was “inactive”. Still for that read-out and setting: under `COC(=O)CCc1ccc(OCC(O)CNC(C)C)cc1` (stereo not given) stands “inactive”; under `O=C(OCCOCCO)c1ccccc1Nc1cccc(C(F)(F)F)c1`, “inactive”. Take `O=S1(=O)c2cccc3cccc(c23)N1CCCN1CCN(c2ccc(F)cc2)CC1`: the Potency entry was “inactive”. Take `C/C=C/c1ccc(OC)cc1`: the Potency entry was “inactive”. On to `CN1CCN(C(c2ccccc2)c2ccccc2)CC1`, for which the Potency result is “inactive”. Still for that read-out and setting: under `CCC(C(=O)OCCN(CC)CC)c1ccccc1` (stereo not given) stands “inactive”; under `CC(=O)Nc1c(I)cc(I)c(C(=O)O)c1I`, “inactive”; under `COc1ccc(C2C(=O)c3ccccc3C2=O)cc1`, “inactive”. Take `CC1(C)O[C@@H]2C[C@H]3[C@@H]4C[C@H](F)C5=CC(=O)C=C[C@]5(C)[C@H]4[C@@H](O)C[C@]3(C)[C@]2(C(=O)CO)O1`: the Potency entry is “inactive”. Regarding `Cc1ccc(Nc2c(F)cccc2Cl)c(CC(=O)O)c1`, the Potency result was “inactive”.

As to `CC(=O)Oc1ccc(C(=C2CCCCC2)c2ccc(OC(C)=O)cc2)cc1`, the Potency entry is “inactive”.

As to `CCOC(=O)OC(C)OC1=C(C(=O)Nc2ccccn2)N(C)S(=O)(=O)c2ccccc21` (stereo not given), the Potency entry is “inactive”. Same read-out and setting: under `O=C1c2ccccc2C(=O)C1c1ccccc1` stands “inactive”. With `Cc1ncc(CSSCc2cnc(C)c(O)c2CO)c(CO)c1O`, the Potency result is “inactive”. Regarding `NCCCC[C@H](N[C@@H](CCc1ccccc1)C(=O)O)C(=O)N1CCC[C@H]1C(=O)O`, the Potency entry was “inactive”. For `N[C@@H](CCC(=O)N[C@@H](CS)C(=O)NCC(=O)O)C(=O)O`, the Potency entry is “inactive”. `Oc1ccc(Cl)cc1Sc1cc(Cl)ccc1O`: the Potency is 21.9 µM (active).

Turning to `Oc1ccc(O)cc1`, the Potency entry was “inactive”. As to `Cc1cc(N)c2cc(NC(=O)Nc3ccc4nc(C)cc(N)c4c3)ccc2n1`, the Potency result is “inactive”. Take `CC1(C)O[C@@H]2[C@@H](CO[C@@]3(COS(N)(=O)=O)OC(C)(C)O[C@@H]23)O1`: the Potency entry was “inactive”. Take `c1ccc(CNCCNCc2ccccc2)cc1`: the Potency result was “inactive”. For the compound `Oc1cc(O)c2c(c1)O[C@H](c1ccc(O)c(O)c1)[C@H](O)C2`, the Potency entry was “inactive”. Turning to `COCc1c(C(C)C)nc(C(C)C)c(/C=C/[C@@H](O)C[C@@H](O)CC(=O)O)c1-c1ccc(F)cc1`, the Potency is 2.19 µM (active). On to `O=C(O)CNC(=O)c1ccccc1`, for which the Potency entry was “inactive”. For the compound `COc1c2occc2c(OC)c2c(=O)cc(C)oc12`, the Potency entry is “inactive”. The same measure, in the same setting: under `O=C(Nc1ccc(Oc2ccc(Cl)cc2)c(Cl)c1)c1cc(I)cc(I)c1O` stands “inactive”.
